# Unmarked numbers belong to inactive results. Activity calls are given as the source filed them. The rule behind the calls is not given here.
# Assay: C difficile toxins, biochemical counterscreen, UDPG substrate absence, confirmatory dose response (AID 720650)
# Conditions: series mostly up to 19.5 µM; activity change, negative = inhibition: at the top concentration
Compound,"activity change, negative = inhibition",AC50
CC1(C)CCC/C(=C\c2ccccc2)C1=O,-3.51%,
O=C(c1ccccc1)c1coc2ccc(O)c(Cl)c12,,12.7 µM (active)
CCN(CC)CCCCN1c2ccccc2Sc2ccccc21,,7.03 µM (active)
CC(/C=N/n1c(-c2ccncc2)n[nH]c1=S)=C\c1ccco1,10.5%,
Cc1ccc(/C=C(\C#N)C(=O)Nc2ccccn2)o1,-11.4%,
Oc1ccc(-c2nc3cnccn3c2Nc2ccc3c(c2)OCCO3)cc1,-2.26%,
Cc1cc2c(cc1S(=O)(=O)N(C)c1ccccc1)NC(=O)CO2,-3.43%,
COc1ccccc1-n1c(SCC(=O)O)nc2c(sc(=S)n2-c2ccc(Cl)c(C)c2)c1=O,,> 39 µM
COc1ccc(/C=C2\CCC(C3CCCC3)C2=O)cc1 (stereo not drawn),-12.6%,
Cc1ccc(/C=N/NC(=O)c2cccc(S(=O)(=O)Nc3ccccc3Cl)c2)o1,-6.39%,
O=C(CCNC(=O)c1ccccc1Cl)N/N=C\c1ccc(O)cc1,,15.8 µM (active)
Cc1nc2ccccc2nc1OCC(=O)Nc1ccc(F)cc1,-2.47%,
COc1cc2c(cc1O)CC[n+]1cc3c(OC)c(OC)ccc3cc1-2,,> 39 µM
CC(C)(C)OCC(O)CN1CCN(C(=O)c2ccccc2)CC1 (stereo not drawn),-16.8%,
CN(C)c1ccc(C(=S)N2CCN(C(=S)Nc3ccc(Cl)cc3)CC2)cc1,-4.34%,
COC(=O)[C@@]12CCCCN1[C@H](c1ccc(-c3ccccc3)c(OC)c1)[C@H]1C(=O)N(C)C(=O)[C@H]12,-5.66%,
O=C(O)c1ccc(-n2nnc3ccccc32)c([N+](=O)[O-])c1,11.4%,
CNC(=O)C[C@H]1CC[C@@H]2[C@H](COc3ccc(NC(=O)Nc4ccc(C)cc4)cc3C(=O)N2C)O1,,> 39 µM
O=C(CSc1ccc2nnc(-c3ccc(F)cc3)n2n1)N1CCOCC1,-21.2%,
COc1ccc(-c2ccc3c(c2)[C@H]2[C@H](CCN2C(=O)Cc2cccnc2)[C@@H](CO)N3C)cc1,,14.7 µM (active)
COc1ccc(C2=NS(=O)(=O)N(C)C(C(=O)N(C)Cc3ccccc3)=C2)cc1,-4.01%,
O=C(C[C@H]1CC[C@@H]2[C@H](COC[C@@H](O)CN2C(=O)c2ccccn2)O1)NC1CCC1,-8.48%,
CC1=C(C(=O)OCC2CCCO2)C(c2coc3ccccc3c2=O)C2=C(CCCC2=O)N1 (stereo not drawn),-5.85%,

# Source: PubChem BioAssay AID720650 (Broad Institute, 2013)
